{"source": "PubChem BioAssay AID1259343", "about": "(VanderVen Lab, College of Veterinary Medicine, Cornell …, 2017)", "note": "About 2,900 (47%) of roughly 6,200 compounds were called active. The set was probably picked from earlier hits. This is one part of the list. Values without a mark were called inactive. Cut-off read from the data, not from the text of the source: active = inhibition above about 50%; inactive = the rest."}
{"test": "Mycobacterium tuberculosis growth inhibition, primary screen (AID 1259343)", "conditions": "inhibition: at 10 µM, active compounds read high; outcome: 10 uM"}
{"molecule": "CN(Cc1ccc(Br)cc1)C(=O)Nc1ccc(F)c(F)c1F", "inhibition": "44.5%"}
{"molecule": "O=S(=O)(Nc1cc2c(cc1Cl)OCO2)c1ccc(Cl)s1", "inhibition": "101% (active)"}
{"molecule": "CCCC(CCC)C(=O)Nc1cc(-c2cccs2)nn1-c1nc(C)cc(=O)[nH]1", "inhibition": "99% (active)"}
{"molecule": "OCc1cn(-c2ccccc2)nc1-c1cc2ccccc2o1", "inhibition": "74.7% (active)"}
{"molecule": "Oc1cccc(-c2cc(C3CCN(Cc4ccc5nonc5c4)C3)ccn2)c1", "note": "(stereo unspecified)", "inhibition": "14.6%"}
{"molecule": "CC(C)NC(=O)CCC1CCCCC1", "inhibition": "103% (active)"}
{"molecule": "COCc1nnc(NS(=O)(=O)c2ccc(Br)cc2)s1", "inhibition": "inactive"}
{"molecule": "CC(C)c1ccc(/C=N\\Nc2ncnc3nc[nH]c23)cc1", "inhibition": "58.7% (active)"}
{"molecule": "C=CCN(c1ccccc1)S(=O)(=O)c1ccc(Br)cc1Cl", "inhibition": "27.3%"}
{"molecule": "CCC(C)c1ccc(NC(=O)CNc2ccc(F)c(C(=O)OC)c2)cc1", "note": "(stereo unspecified)", "inhibition": "-5.36%"}
{"molecule": "COc1ccc(OCCSCc2nc3sc4c(c3c(=O)[nH]2)CCC(C)C4)cc1", "note": "(stereo unspecified)", "inhibition": "54.4% (active)"}
{"molecule": "COc1ccc(/C=C/C(=O)NNC(=O)COc2ccc(C)cc2)cc1", "inhibition": "95.6% (active)"}
{"molecule": "CC(=O)Nc1ccc(CC(=O)OCc2ccc(F)cc2)cc1", "inhibition": "37.7%"}
{"molecule": "CC1=NN(c2ccc(Cl)cc2)C(=O)C12Cc1ccccc1N1CCCCC12", "note": "(stereo unspecified)", "inhibition": "19.5%"}
{"molecule": "Cc1cc(=O)[nH]c(-n2nc(-c3cccs3)cc2NC(=O)c2ccccc2C)n1", "inhibition": "98.2% (active)"}
{"molecule": "Cc1ccccc1Cn1nc(-c2cccs2)ccc1=O", "inhibition": "89.9% (active)"}
{"molecule": "O=C(CCl)Nc1cc2c(cc1Br)OCCO2", "inhibition": "94.1% (active)"}
{"molecule": "COc1cccc(-c2ccc(CNC(=O)c3n[nH]c(=O)[nH]3)cc2)c1", "inhibition": "76.1% (active)"}
{"molecule": "CCCc1cc(=O)[nH]c(-n2nc(C)cc2NC(=O)/C=C/c2ccc(OC)c(OC)c2)n1", "inhibition": "102% (active)"}
{"molecule": "O=C(CCl)N1CCN(Cc2c(F)cccc2Cl)CC1", "inhibition": "66.2% (active)"}
{"molecule": "O=C(c1cc(COc2ccc(-n3cncn3)cc2)on1)N1CCC(c2ccncc2)CC1", "inhibition": "35.6%"}
{"molecule": "OCc1sc(N2CCOCC2)nc1-c1ccccc1", "inhibition": "89.7% (active)"}
{"molecule": "Cc1cccc(OCCCn2c(=O)oc3ccc(C)cc32)c1", "inhibition": "79.4% (active)"}
{"molecule": "O=C(CCl)NCCCCCCCCCNC(=O)CCl", "inhibition": "93.8% (active)"}
{"molecule": "COc1cc2c(=O)[nH]c(-c3ccccn3)nc2cc1OC(F)F", "inhibition": "43.2%"}
{"molecule": "CC(C)CNC(=O)C(=O)NCCCc1ccc(N(C)C)cc1", "inhibition": "33%"}
{"molecule": "CCC(=O)Nc1sc2c(c1-c1nc3ccccc3s1)CCN(C(C)C)C2", "inhibition": "100% (active)"}
{"molecule": "O=C(NCc1cc(Br)cs1)c1ccc(Cl)o1", "inhibition": "37.9%"}
{"molecule": "Cc1ccccc1OCC(=O)N1CCN(c2ncnc3c2nnn3-c2cccc(F)c2)CC1", "inhibition": "67.9% (active)"}
{"molecule": "COc1cc(OC)nc(Nc2nc(C(N)Cc3ccc(F)cc3)cs2)n1", "note": "(stereo unspecified)", "inhibition": "71.1% (active)"}
{"molecule": "O=C(CSC1=NS(=O)(=O)c2ccccc2N1)Nc1ccccc1", "inhibition": "31.9%"}
{"molecule": "Cc1ccc(/C(N)=N\\OC(=O)CCc2ccccc2)cc1", "inhibition": "29.4%"}
{"molecule": "CCc1ccc(Nc2ncnc3c2nnn3C)cc1", "inhibition": "69.2% (active)"}
{"molecule": "Cc1[nH]c2ccccc2c1N=Nc1ccc(F)cc1", "inhibition": "11.2%"}
{"molecule": "CC(C)CCNCC(O)CON=C1c2ccccc2-c2ccccc21", "note": "(stereo unspecified)", "inhibition": "84.8% (active)"}
{"molecule": "Cc1cc(C(=O)Nc2ccc(C(C)C)cc2)c(C)o1", "inhibition": "61.2% (active)"}
{"molecule": "CC(C)CNC(=O)CSc1n[nH]c(/C=C/c2ccc(F)cc2)n1", "inhibition": "87% (active)"}
{"molecule": "COCCOc1ccc(CNS(=O)(=O)c2ccc(F)c(Cl)c2)cc1", "inhibition": "30.9%"}
{"molecule": "Cc1cc(NC(=O)CON=C2CCN(C(=O)C3CC3)CC2)ccc1Br", "inhibition": "92.3% (active)"}
{"molecule": "Brc1ccccc1CSc1nnc(-c2ccc3c(c2)OCO3)o1", "inhibition": "99.6% (active)"}
{"molecule": "COc1ccc(C(C)NC(=O)c2ccco2)cc1F", "note": "(stereo unspecified)", "inhibition": "15.9%"}
{"molecule": "Cc1cc(=O)[nH]c(-n2nc(C)cc2NC(=O)C(C)C)n1", "inhibition": "100% (active)"}
{"molecule": "CSc1ccccc1NC(CNS(=O)(=O)c1ccccc1)c1ccccc1", "note": "(stereo unspecified)", "inhibition": "-10.3%"}
{"molecule": "Fc1ccccc1NC(=S)NCC1COc2ccccc2O1", "note": "(stereo unspecified)", "inhibition": "11.1%"}
{"molecule": "O=S(=O)(c1ccc(Cl)s1)N1CCN(c2ccc(F)cc2)CC1", "inhibition": "-6.71%"}
{"molecule": "CN(C)C(=O)n1nnnc1Cc1ccc(-c2ccccc2)cc1", "inhibition": "39.2%"}
{"molecule": "CCc1nnsc1C(=O)Nc1cc(F)c(N2CCCC2)c(F)c1", "inhibition": "37.1%"}
{"molecule": "O=S(=O)(Nc1nc2ccccc2s1)c1ccc(Br)s1", "inhibition": "70.2% (active)"}
{"molecule": "Cc1cc(C)n2nc(SCC(=O)Nc3ccc(C(C)C)cc3)nc2n1", "inhibition": "84.4% (active)"}
{"molecule": "O=C(Sc1cccc2cccnc12)c1ccccc1Cl", "inhibition": "92.5% (active)"}
{"molecule": "CC(CCC(=O)O)[C@H]1CCC2C3CC[C@@H]4C[C@H](O)CC[C@]4(C)C3C=C[C@@]21C", "note": "(stereo partly specified)", "inhibition": "34.3%"}
{"molecule": "OC[C@@H](O)CN(CCC(F)(F)F)c1nc(-c2ccccn2)nc2c1CCC2", "inhibition": "-1.45%"}
{"molecule": "CC(C)Oc1ccc(-c2cc(C(=O)NN=Cc3cccs3)[nH]n2)cc1", "inhibition": "68.8% (active)"}
{"molecule": "O=C(O)C1CCCN1S(=O)(=O)c1cccs1", "note": "(stereo unspecified)", "inhibition": "-0.47%"}
{"molecule": "O=C(/C=C/c1ccc([N+](=O)[O-])s1)Nc1nnc(C2COc3ccccc3O2)o1", "note": "(stereo unspecified)", "inhibition": "101% (active)"}
{"molecule": "C/C=C/c1cc(C(=O)Nc2nc(C)cs2)cc(OC)c1OC", "inhibition": "57.2% (active)"}
{"molecule": "CN(C)CCCNc1cc(C(C)(C)C)nc2c(-c3ccc(Cl)cc3)cnn12", "inhibition": "36.7%"}
{"molecule": "CCCCCCC(=O)NN=Cc1ccc([N+](=O)[O-])cc1", "inhibition": "77.5% (active)"}
{"molecule": "CC(C)C(=O)NC(=S)Nc1nc2ccc(Cl)cc2s1", "inhibition": "13.7%"}
{"molecule": "COC(=O)c1ccc(CNC(=O)c2ccc3c(c2)OCO3)cc1", "inhibition": "55.5% (active)"}
{"molecule": "CCCCOc1ccc(NC(=O)CC2CCCC2)cn1", "inhibition": "99.4% (active)"}
{"molecule": "COc1ccc(-n2nnc3c(SCC(=O)Nc4ccccc4)ncnc32)cc1", "inhibition": "68.2% (active)"}
{"molecule": "Cc1cc(OCC2CN(C(=O)c3ccc(C#N)cc3F)CCO2)ccc1Cl", "note": "(stereo unspecified)", "inhibition": "5.04%"}
{"molecule": "Oc1ccc(N=Nc2ccc3c(c2)OCO3)c2ccccc12", "inhibition": "-28.6%"}
{"molecule": "Cc1ccc(C=NNC(=S)NC2CCCCC2)o1", "inhibition": "101% (active)"}
{"molecule": "CCn1c(=S)[nH]c2sc3c(c2c1=O)CCC(C)C3", "note": "(stereo unspecified)", "inhibition": "21.2%"}
{"molecule": "C=CCc1ccc(OCCCCn2cnc3ccccc32)c(OC)c1", "inhibition": "61.1% (active)"}
{"molecule": "CC(C)c1cc2c(c(O)c1O)[C@@]1(C(=O)O)CCCC(C)(C)C1CC2", "note": "(stereo partly specified)", "inhibition": "48.2%"}
{"molecule": "Cn1nccc1CNC(=O)c1ccc(COc2cc(Cl)ccc2Cl)o1", "inhibition": "35%"}
{"molecule": "OC(c1ccc(Cl)c(F)c1)c1ncc(-c2cccc(F)c2)[nH]1", "note": "(stereo unspecified)", "inhibition": "36.1%"}
{"molecule": "Cc1ccc(CSc2nc(CC(=O)NC3CC3)cs2)cc1", "inhibition": "50%"}
{"molecule": "O=C(CCc1ccccc1)C1CCCN(Cc2nc(-c3ccc(Cl)cc3)no2)C1", "note": "(stereo unspecified)", "inhibition": "73.2% (active)"}
{"molecule": "Cc1ccc(S(=O)(=O)c2ccc([N+](=O)[O-])o2)cc1", "inhibition": "102% (active)"}
{"molecule": "CN(CCCC(=O)Nc1ccc2[nH]c(=S)oc2c1)C(=O)OC(C)(C)C", "inhibition": "73.7% (active)"}
{"molecule": "CCc1cc(-c2n[nH]c(C)c2-c2nc3ccccc3s2)c(O)c(CN2CCN(C)CC2)c1O", "inhibition": "10.5%"}
{"molecule": "COc1ncc(C(=O)N2CCCC(COc3cccc(F)c3)C2)cn1", "note": "(stereo unspecified)", "inhibition": "36.7%"}
{"molecule": "CCc1ccc(NC(=O)CSc2nc(=O)n3ccccc3n2)cc1", "inhibition": "-1.93%"}
{"molecule": "O=C(CNc1ccc(Cl)cc1F)N1CCN(c2ccccc2)CC1", "inhibition": "16.7%"}
{"molecule": "c1cc2c(cc1[C@H]1OC[C@H]3[C@@H]1CO[C@H]3c1ccc3c(c1)OCO3)OCO2", "inhibition": "49%"}
{"molecule": "OCC1(CCOc2ccccc2)CCN(Cc2cc3ccccc3o2)CC1", "inhibition": "28.8%"}
{"molecule": "COc1ccc(-c2[nH]ncc2CNC(=O)CC2COCCN2)cc1", "note": "(stereo unspecified)", "inhibition": "-11.1%"}
{"molecule": "O=C(c1cc(COc2ccc3c(c2)CCCC3)on1)N1CCCCO1", "inhibition": "92.2% (active)"}
{"molecule": "c1cncc(-c2nc(NC3CCCCCCC3)c3ccccc3n2)c1", "inhibition": "39.2%"}
{"molecule": "CN(C)Cc1ccc2ccc3cccc4ccc1c2c34", "inhibition": "90.5% (active)"}
{"molecule": "Cc1cc(Cl)ccc1Oc1ncccc1C#N", "inhibition": "33.1%"}
{"molecule": "Cc1ccc(C2(O)CCN(c3noc(-c4ccccc4)n3)CC2)nc1", "inhibition": "16.2%"}
{"molecule": "COc1ccccc1OCc1coc(-c2ccc(C)cc2C)n1", "inhibition": "40.9%"}
{"molecule": "NCCOCc1ccc(-c2cc3ccccc3o2)cc1", "inhibition": "15.6%"}
{"molecule": "O=C(NNc1ccccc1)C(O)C(O)C(=O)NNc1ccccc1", "note": "(stereo unspecified)", "inhibition": "83.3% (active)"}
{"molecule": "c1coc(-c2nnc(SCc3nnc(-c4cccs4)o3)o2)c1", "inhibition": "-25.9%"}
{"molecule": "COC(=O)C(C)Sc1ncnc2sc(C)c(C)c12", "note": "(stereo unspecified)", "inhibition": "-21%"}
{"molecule": "O=C(NC(C1CC1)C1CC1)C1CC(c2ccc(Cl)s2)=NO1", "note": "(stereo unspecified)", "inhibition": "-31.9%"}
{"molecule": "Cc1ccc(C)c(OCCN(C)Cc2nc3ccccc3n2C)c1", "inhibition": "83.1% (active)"}
{"molecule": "O=c1c(Sc2ccc(Cl)cc2)c(O)c2c(n1-c1ccccc1)CCCC2", "inhibition": "40.5%"}
{"molecule": "Cc1ccc(-c2cc(C(=O)N(CCN(C)C)Cc3ccccc3)n(-c3ccccc3)n2)cc1C", "inhibition": "27.2%"}
{"molecule": "Cc1ccc(F)cc1NS(=O)(=O)c1cc(Cl)sc1Cl", "inhibition": "94.1% (active)"}
{"molecule": "CCc1cccc2c(C(=O)CSc3nnc(-c4cccnc4)o3)c[nH]c12", "inhibition": "63.8% (active)"}
{"molecule": "CC(C)CN(CC(=O)Nc1nc(CC(=O)NCc2ccc(F)cc2)cs1)C(=O)c1ccc(Cl)cc1", "inhibition": "-3.41%"}
{"molecule": "CNC(=O)c1cnc(/C=C/C2=Cc3cc(Cl)ccc3OC2)s1", "inhibition": "11.2%"}
{"molecule": "Cc1ccc2oc(-c3ccc(C)c(N)c3)nc2c1", "inhibition": "37.6%"}
{"molecule": "Nc1ccn2ncc([P+](c3ccccc3)(c3ccccc3)c3ccccc3)c2n1", "inhibition": "24%"}
